This is a sample that favours compounds with a hit; in the whole collection about 21% have one here.
Cycloheximide cs = Cycloheximide Counterscreen for Small Molecule Inhibitors of Shiga Toxin; actives 12% (n = 300,000); AID 2314, 2010; cell reporter, cycloheximide protein synthesis inhibition counterscreen; max response, %; in the data active means max response mostly above about 13%, no sharp cut-off; inactive means mostly below about 14%; further: read at 38.3 µM for the half of the compounds with a filed dose; 0% is about no effect
Pf growth 96h = Primary qHTS for delayed death inhibitors of the malarial parasite plastid, 96 hour incubation; Potency, µM (highest dose often 28.7 µM), without a hit: at the top dose activity change, negative = inhibition, usual class: inhibitors; P. falciparum luciferase reporter growth, 96 h; actives 6.9% (n = 320,000); further: potency means the concentration at half of the fitted maximal effect; on the % scale 0 is the no-effect control and ±100 the full control effect
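Parasite growth measured via integrated firefly luciferase reporter in P. falciparum. Infected erythrocytes at 2% hematocrit, 0.05% parasitemia final were treated 96 hours at 37 C under 5% CO2, and luminescence was read.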
Pf growth 48h = Primary qHTS for delayed death inhibitors of the malarial parasite plastid, 48 hour incubation. actives 5.9% (n = 310,000). P. falciparum luciferase growth in erythrocytes, 48 h. Potency, µM (doses to about 28.7 µM), for inactives: at the highest dose activity change, negative = inhibition, actives largely listed as inhibitors; further: potency means the concentration at half of the fitted maximal effect; on the % scale 0 is the no-effect control and ±100 the full control effect
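A one-generation exposure of luciferase-tagged malaria parasites in RPMI 1640/Albumax erythrocyte culture, 37 C and 5% CO2. Inhibition is inferred from decreased luminescence after adding detection reagent.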
Shiga toxin inh = A qHTS for Small Molecule Inhibitors of Shiga Toxin | Vero cells, Shiga toxin protein synthesis inhibition reporter | inhibition, % at 38.7 µM | actives 9.2% (n = 290,000) | AID 2315, 2010; in the data active means inhibition mostly above about 28%, no sharp cut-off; inactive means mostly below about 43%; further: 0% is about no effect
The depositor's hits bear a star; ? = inconclusive; · = no result given; + = active, no number; [ ] = dose if it differs, or a comment. Unless noted, the call rests on the fitted dose curve; in most records, active means well fitted inhibition curve with a large enough effect; inconclusive means small, poorly fitted or top-dose-only effect, or another doubt; inactive means no such curve, though single readings can be large or run the other way.

SMILES	Cycloheximide cs	Pf growth 96h	Pf growth 48h	Shiga toxin inh
O=C(Cc1c(F)cccc1Cl)NNC(=O)c1ccncc1	·	-25%	-7%	·
COC(=O)c1ccc(C(=O)Nc2ccc(F)cc2)cc1	·	146%	67%	·
CCCn1c(NC(=O)c2ccco2)nc2ccccc21	10	43%	?	-13
Cc1cc(C)cc(NC(=O)COC(=O)CCc2ccc(S(=O)(=O)N3CCOCC3)cc2)c1	-1	0%	5%	-7
N#CCC(=N)N1CCN(c2ccccc2Cl)CC1	-1	29%	1%	+
CCOc1ccccc1/C=N/Nc1ccnc(=O)[nH]1	24*	?	?	28
Fc1ccccc1-c1csc(=Nc2cccnc2)n1CCCn1ccnc1	1	15µM*	7.4µM*	-5
Cc1ccc(NC(=O)c2ccc(COc3ccc4c(c3)CCC4)cc2)c(C)c1	17*	?	2%	25
O=C(c1cccc(C(F)(F)F)c1)C1CCCN(C(=O)Cn2cncn2)C1 (stereo unspecified)	13*	-28%	2%	4
Cc1ccc(NNC(=O)c2cc(C(C)(C)C)nn2Cc2ccccc2)cc1	9	?	?	22
CCCCN(CCCC)CCCN1CC(=O)N2[C@@H](Cc3c([nH]c4ccccc34)C2(C)C)C1=O	-2	?	9.3µM*	-2
Nc1c(-c2ccc(Cl)cc2)cnn1-c1ccccc1	37*	207%	10%[0.00184 µM]	114*
CCN(CC)c1ccc(N=Cc2c(O)n(-c3ccc(OC)cc3)c(=O)[nH]c2=O)cc1	-1	10µM*	·	-11
CC(C)(C)c1ccccc1NC(=O)CN1C(=O)NC2(CCCCCC2)C1=O	·	-17%	-10%	·
CN(C)CCN(Cc1ccco1)S(=O)(=O)c1csc(C(N)=O)c1	-5	8.3µM*	23%	-1
O=C(COc1ccc(Cl)cc1Cl)NC(=O)NC1CCCC1	·	38%	20%	·
CN(CCN(C)C(C)(C)C)C(=O)C(c1ccccc1)c1ccccc1	-1	1%	-4%	3
CC(=O)NC(=S)Nc1ccc(NC(=O)c2cccnc2Cl)cc1	25*	-4%	?	47
O=C1/C(=C\c2ccc(-c3ccccc3[N+](=O)[O-])o2)C(c2ccccc2)=NN1c1ccccc1	2	-17%	7%	0
O=C(OCc1ccc(C(=O)c2ccccc2)cc1)c1cccc(-c2nnc(-c3ccccc3)o2)c1	22*	167%	34%	64*
CCOC(=O)c1ccccc1NC(=O)CSc1nnnn1C	4	?	?	-3
Cc1ccc(S(=O)(=O)/N=C2/C=C(Sc3ncn[nH]3)C(=O)c3ccccc32)cc1	33*	16%	1.5µM*	51
Cc1nn(-c2ccccc2)c(Cl)c1C(=O)NCCCCNC(=O)c1c(C)nn(-c2ccccc2)c1Cl	-3	·	13µM*	-15
Cc1cccc(S(=O)(=O)Nc2cccc(-c3cn4ccsc4n3)c2)c1	8	0%	35%	5
COc1ccc(C(=O)C[n+]2cccc3cc(C)ccc32)cc1	-1	?	15µM*	7
SMILES	Cycloheximide cs	Pf growth 96h	Pf growth 48h	Shiga toxin inh
CCOc1cccc(-c2nn(-c3ccccc3)cc2/C=C(/C#N)C(=O)NCCCn2ccnc2)c1	-2	?	2.6µM*	-1
Cc1ccc(S(=O)(=O)Nc2cccc(C(=O)NCc3ccccn3)c2)cc1F	·	-1%	10%	·
O=C(Nc1ccc(N2CCOCC2)c(Cl)c1)c1ccc(Cl)cc1	32*	10%	0%	52*
Cc1cc(NC(=O)CSc2nc3ccccc3c(=O)n2Cc2ccc(F)cc2)no1	-5	12µM*	?	-5
O=C(CNC(=O)c1cc2ccccc2o1)NCc1cccs1	-2	28%	-5%	13
C=CCOc1c(CNc2cccc(C(=O)O)c2)cccc1OC	37*	168%	·	71*
Cc1ccccc1Cn1cc(NC(=O)c2nc3ncccn3n2)cn1	23	·	45%	53
O=C(COc1ccccc1F)NC12CC3CC(CC(C3)C1)C2	-6	?	60%	-9
CN(C)CCCNc1ccc(S(N)(=O)=O)cc1[N+](=O)[O-]	-1	13%	11%	-10
O=C(NC(=O)c1ccccc1)NC1(C(F)(F)F)OCCO1	48*	28%	·	84*
COC(=O)COC(=O)CC(CC(N)=O)c1ccccc1 (stereo unspecified)	-1	9.3µM*	0%	15
O=C(COC(=O)Cc1ccccc1F)Nc1ccc2c(c1)OCCO2	33*	0%	12%	59*
CC(=O)N1CCN(c2nc3cc4c(cc3nc2NS(=O)(=O)c2ccccc2)OCCO4)CC1	-3	138%	?	-19
O=C1/C(=C/c2ccc(F)cc2)CCC1C1CCCC1 (stereo unspecified)	41*	?	86%	75*
CCCOc1cccc(C(=O)NCCNC(=O)c2ccco2)c1	-4	9%	-7%	47
CC(=O)Nc1ccc(NC2=Nc3ccccc3N3C2=Nc2c(c(C)nn2-c2ccccc2)C3c2ccccc2)cc1 (stereo unspecified)	-2	?	0.93µM*	-32
COc1ccc(O)c(/C=N/NC(=S)Nc2cccc(S(=O)(=O)N(C)C)c2)c1	18*	4.7µM*	4.1µM*	13
Cc1nn(CC(=O)N2CCN(S(=O)(=O)c3ccccc3)CC2)c(C)c1[N+](=O)[O-]	·	-8%	14%	·
COc1ccc(N=Cc2c(O)n(Cc3cccs3)c(=O)[nH]c2=O)cc1	-2	1%	13%	-13
CCS(=O)(=O)N1Cc2ccccc2CC1C(=O)NCCc1c[nH]c2ccccc12 (stereo unspecified)	-1	?	?	-5
CS(=O)(=O)N(CC(=O)NC1CC1)C1CCCCC1	-4	-6%	-20%	-9
O=C(/C=C/c1cccc(F)c1)N1CCN(c2ccccn2)CC1	22*	-4%	20%	43*
CCOc1nc2cnccc2n(CC(=O)Nc2cccc(C)c2)c1=O	6	13%	6%	-4
CCc1nnc(NC(=O)CN2CCN(Cc3ccccc3C)CC2)s1	-3	-26%	0%	72
O=C(CNC(=O)Cc1ccccc1)NCc1cccc(C(F)(F)F)c1	-6	11%	0%	-12
O=S(=O)(c1ccc(NC(=S)NCc2ccco2)cc1)N1CCCC1	1	4%	-21%	-6
COc1ccc2nc(N3CCC(O)CC3)c(C#N)cc2c1	36*	-4%	35%	92
O=C(CCc1c[nH]c2ccccc12)NCCc1ccccc1	11	0%	18%	68

Assay outcomes: PubChem, National Center for Advancing Translational Sciences (NCATS)
